From the supplement of paper PMC10849652
About 7,900 targets were measured; listed, in parts, are those with a hit and a random draw of the rest. About 0.6% of all pairs of compound and target were hits.

Experiments:
Assay in all cases: log2 fold change, soluble protein after heating vs DMSO (PISA); higher = thermal stabilisation; K562 cells, 10 uM, 30 min; active = over 0.2 and 3.5 SD of the protein, either way, in both replicates (recomputed)
[1] = compound: CS(=O)(=O)c1ccc(-c2cnc(N)c(C(=O)Nc3ccccc3)n2)cc1
How it was run: (§1)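 Soluble protein was defined as the supernatant after 21,000xg for 90 min. It came from K562 cells at 2×10^6 cells/mL given 10 μM compound for 30 min, heated in aliquots for 3 min across 48°C-58°C, pooled, and extracted in PBS with 0.5% NP-40 at 4°C, and was quantified by TMTpro 16plex LC-MS/MS with equalised channel sums. Thermal stability against control samples, from duplicates, is reported as log2 fold change.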

crizotinib = compound: C[C@@H](Oc1cc(-c2cnn(C3CCNCC3)c2)cnc1N)c1c(Cl)ccc(F)c1Cl [crizotinib]
How it was run: as §1

[2] = compound: C[C@@H]1COCCN1C2=NC(=NC(=C2)C3(CC3)S(=O)(=O)C)C4=C5C=CNC5=CC=C4
How it was run: as §1

[3] = compound: C[C@H](C1=CC=C(C=C1)C(=O)NC2=C3C=CNC3=NC=C2)N
How it was run: as §1

duvelisib = compound: C[C@H](Nc1ncnc2nc[nH]c12)c1cc2cccc(Cl)c2c(=O)n1-c1ccccc1 [duvelisib]
How it was run: as §1

gandotinib = compound: Cc1cc(Nc2cc(CN3CCOCC3)c3nc(C)c(Cc4ccc(Cl)cc4F)n3n2)n[nH]1 [gandotinib]
How it was run: as §1

tozasertib = compound: Cc1cc(Nc2cc(N3CCN(C)CC3)nc(Sc3ccc(NC(=O)C4CC4)cc3)n2)n[nH]1 [tozasertib]
How it was run: as §1

[4] = compound: Cc1cc(SCc2sc(-c3ccc(C(F)(F)F)cc3)nc2C)ccc1OCC(=O)O
How it was run: as §1

doramapimod = compound: Cc1ccc(-n2nc(C(C)(C)C)cc2NC(=O)Nc2ccc(OCCN3CCOCC3)c3ccccc23)cc1 [doramapimod]
How it was run: as §1

ispinesib = compound: Cc1ccc(C(=O)N(CCCN)[C@@H](c2nc3cc(Cl)ccc3c(=O)n2Cc2ccccc2)C(C)C)cc1 [ispinesib]
How it was run: as §1

bafetinib = compound: Cc1ccc(NC(=O)c2ccc(CN3CC[C@H](N(C)C)C3)c(C(F)(F)F)c2)cc1Nc1nccc(-c2cncnc2)n1 [bafetinib]
How it was run: as §1

[5] = compound: Cc1cccc(CC(=O)N2CCc3c2ccc(-c2cn(C)c4ncnc(N)c24)c3F)n1
How it was run: as §1

nilotinib = compound: Cc1cn(-c2cc(NC(=O)c3ccc(C)c(Nc4nccc(-c5cccnc5)n4)c3)cc(C(F)(F)F)c2)cn1 [nilotinib]
How it was run: as §1

[6] = compound: Cc1nc(Nc2n[nH]c3c2CN(C(=O)N[C@H](CN(C)C)c2ccccc2)C3(C)C)c2sccc2n1
How it was run: as §1

dasatinib = compound: Cc1nc(Nc2ncc(C(=O)Nc3c(C)cccc3Cl)s2)cc(N2CCN(CCO)CC2)n1 [dasatinib]
How it was run: as §1

[7] = compound: Cc1ncc(-c2ccnc(Nc3ccc(S(C)(=O)=O)cc3)n2)n1C(C)C
How it was run: as §1

[8] = compound: Cn1cc(-c2ccc3c(c2)CCN3C(=O)Cc2cccc(C(F)(F)F)c2)c2c(N)ncnc21
How it was run: as §1

[9] = compound: Cn1cc(-c2ccc3nnc(C(F)(F)c4ccc5ncccc5c4)n3n2)cn1
How it was run: as §1

tipifarnib = compound: Cn1cncc1[C@@](N)(c1ccc(Cl)cc1)c1ccc2c(c1)c(-c1cccc(Cl)c1)cc(=O)n2C [tipifarnib]
How it was run: as §1

mubritinib = compound: FC(F)(F)c1ccc(/C=C/c2nc(COc3ccc(CCCCn4ccnn4)cc3)co2)cc1 [mubritinib]
How it was run: as §1

Measured: log2 fold change

TARS2 (UniProt Q9BW92)
inactive: [1] 0.022 | crizotinib 0.024 | [2] 0.094 | [3] -0.002 | duvelisib 0.049 | gandotinib -0.173 | tozasertib 0.057 | [4] 0.009 | doramapimod 0.015 | ispinesib -0.094 | bafetinib -0.081 | [5] 0.114 | nilotinib -0.094 | [6] -0.003 | dasatinib -0.055 | [7] 0 | [8] 0.084 | [9] 0.022 | tipifarnib -0.119 | mubritinib 0.013

SMARCA5 (UniProt O60264)
inactive: [1] -0.004 | crizotinib -0.073 | [2] 0.273 | [3] 0.161 | duvelisib 0.025 | gandotinib -0.045 | tozasertib 0.154 | [4] 0.127 | doramapimod -0.052 | ispinesib -0.012 | bafetinib -0.052 | [5] 0.001 | nilotinib -0.019 | [6] -0.152 | dasatinib -0.052 | [7] 0.002 | [8] -0.088 | [9] -0.112 | tipifarnib -0.022 | mubritinib 0.184

TIMM13 (UniProt Q9Y5L4)
Sequence of UniProt Q9Y5L4 (Q9Y5L4 whole entry, looked up): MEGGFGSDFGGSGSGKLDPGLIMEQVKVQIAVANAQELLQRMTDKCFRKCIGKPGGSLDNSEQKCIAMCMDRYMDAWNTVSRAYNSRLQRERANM
inactive: [1] -0.047 | crizotinib 0.051 | [2] 0.151 | [3] -0.115 | duvelisib 0.079 | gandotinib -0.002 | tozasertib 0.038 | [4] 0.006 | doramapimod 0.039 | ispinesib 0.12 | bafetinib 0.086 | [5] 0.156 | nilotinib 0.018 | [6] -0.017 | dasatinib 0 | [7] 0.035 | [8] 0.07 | [9] -0.003 | tipifarnib -0.111 | mubritinib 0.005

SRRM2 (UniProt Q9UQ35)
active: [6] -0.936
inactive: [1] -0.048 | crizotinib -0.246 | [2] 0.021 | [3] -0.255 | duvelisib -0.044 | gandotinib -0.13 | tozasertib 0.013 | [4] 0.012 | doramapimod 0.044 | ispinesib -0.131 | bafetinib 0.068 | [5] 0.044 | nilotinib 0.02 | dasatinib 0.079 | [7] -0.261 | [8] 0.048 | [9] 0.022 | tipifarnib 0.077 | mubritinib 0.035

TLK1 (UniProt Q9UKI8)
inactive: [1] -0.058 | crizotinib -0.008 | [2] 0.101 | [3] -0.028 | duvelisib 0.019 | gandotinib 0.145 | tozasertib -0.004 | [4] 0.028 | doramapimod -0.023 | ispinesib 0.026 | bafetinib -0.071 | [5] 0 | nilotinib -0.073 | dasatinib -0.028 | [7] 0.007 | [8] 0.06 | [9] 0.026 | tipifarnib 0.01 | mubritinib 0.011
active: [6] -0.399

SRSF11 (UniProt Q05519)
Sequence of UniProt Q05519 (Q05519 whole entry, looked up): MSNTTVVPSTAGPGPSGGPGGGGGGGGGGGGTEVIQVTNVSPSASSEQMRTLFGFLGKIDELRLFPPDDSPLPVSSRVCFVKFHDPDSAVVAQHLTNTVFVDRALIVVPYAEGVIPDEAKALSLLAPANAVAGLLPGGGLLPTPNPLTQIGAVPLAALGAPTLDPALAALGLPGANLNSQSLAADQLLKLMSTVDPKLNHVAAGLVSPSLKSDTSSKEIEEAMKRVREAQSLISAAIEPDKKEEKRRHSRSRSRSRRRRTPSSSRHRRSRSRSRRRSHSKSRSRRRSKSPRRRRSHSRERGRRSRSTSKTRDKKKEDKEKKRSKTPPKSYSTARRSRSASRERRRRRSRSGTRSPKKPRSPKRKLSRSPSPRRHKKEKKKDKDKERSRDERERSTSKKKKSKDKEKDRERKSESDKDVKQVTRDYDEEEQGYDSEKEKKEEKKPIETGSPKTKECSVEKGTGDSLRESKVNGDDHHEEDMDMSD
inactive: [1] -0.037 | crizotinib 0.015 | [2] 0.045 | duvelisib 0.021 | gandotinib -0.068 | tozasertib 0.004 | [4] 0.067 | doramapimod -0.015 | ispinesib 0.08 | bafetinib 0.071 | [5] 0.105 | nilotinib -0.024 | dasatinib -0.034 | [7] -0.001 | [8] -0.078 | [9] 0.015 | tipifarnib -0.029 | mubritinib -0.01
active: [3] -0.277 | [6] -1.01

SUMO1 (UniProt P63165)
Sequence of UniProt P63165 (P63165 whole entry, looked up): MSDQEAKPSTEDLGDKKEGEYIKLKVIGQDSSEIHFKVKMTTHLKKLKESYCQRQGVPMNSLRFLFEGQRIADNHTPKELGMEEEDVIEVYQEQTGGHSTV
inactive: [1] -0.125 | crizotinib 0.06 | [2] -0.045 | [3] 0.176 | duvelisib -0.137 | gandotinib 0.064 | tozasertib 0 | [4] -0.039 | doramapimod -0.038 | ispinesib 0.039 | bafetinib -0.071 | [5] -0.023 | nilotinib -0.022 | [6] -0.078 | dasatinib 0.041 | [7] -0.04 | [8] -0.209 | [9] -0.068 | tipifarnib -0.35 | mubritinib 0.001

STXBP5 (UniProt Q5T5C0)
Sequence of UniProt Q5T5C0 (Q5T5C0 whole entry, looked up): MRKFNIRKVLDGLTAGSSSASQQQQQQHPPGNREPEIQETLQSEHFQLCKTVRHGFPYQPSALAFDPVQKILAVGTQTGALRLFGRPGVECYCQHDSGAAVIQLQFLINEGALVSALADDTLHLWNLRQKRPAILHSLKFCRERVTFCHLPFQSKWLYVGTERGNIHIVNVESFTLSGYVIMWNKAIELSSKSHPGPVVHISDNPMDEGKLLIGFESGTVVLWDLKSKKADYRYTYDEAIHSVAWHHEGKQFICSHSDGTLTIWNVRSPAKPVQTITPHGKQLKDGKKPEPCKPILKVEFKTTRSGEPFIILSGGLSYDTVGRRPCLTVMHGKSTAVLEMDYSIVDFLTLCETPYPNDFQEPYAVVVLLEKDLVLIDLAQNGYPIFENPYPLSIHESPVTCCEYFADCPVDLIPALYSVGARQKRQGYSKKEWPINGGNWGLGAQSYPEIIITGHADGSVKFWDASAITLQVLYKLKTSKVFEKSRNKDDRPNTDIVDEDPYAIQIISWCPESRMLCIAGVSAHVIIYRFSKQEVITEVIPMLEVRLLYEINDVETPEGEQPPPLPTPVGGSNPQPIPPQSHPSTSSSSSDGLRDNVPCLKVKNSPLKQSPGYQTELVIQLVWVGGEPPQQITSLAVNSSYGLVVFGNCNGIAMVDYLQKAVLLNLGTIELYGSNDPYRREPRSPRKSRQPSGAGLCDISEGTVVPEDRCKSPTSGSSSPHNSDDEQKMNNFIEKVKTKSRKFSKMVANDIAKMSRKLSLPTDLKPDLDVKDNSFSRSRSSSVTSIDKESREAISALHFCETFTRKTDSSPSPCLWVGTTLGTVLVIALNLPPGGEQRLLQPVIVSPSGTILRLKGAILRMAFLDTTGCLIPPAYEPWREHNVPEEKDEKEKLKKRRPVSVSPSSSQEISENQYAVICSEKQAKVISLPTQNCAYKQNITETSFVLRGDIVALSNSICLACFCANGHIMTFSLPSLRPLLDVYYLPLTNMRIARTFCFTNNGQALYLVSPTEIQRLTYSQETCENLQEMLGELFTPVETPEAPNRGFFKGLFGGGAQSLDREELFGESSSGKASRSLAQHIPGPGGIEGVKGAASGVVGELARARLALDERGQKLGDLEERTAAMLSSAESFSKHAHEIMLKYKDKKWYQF
inactive: [1] -0.021 | crizotinib -0.024 | [2] 0.006 | [3] 0.047 | duvelisib 0.066 | gandotinib -0.029 | tozasertib 0.017 | [4] -0.002 | doramapimod 0.026 | ispinesib -0.058 | bafetinib -0.032 | [5] 0.017 | nilotinib 0.003 | [6] -0.025 | dasatinib -0.06 | [7] -0.003 | [8] 0.021 | [9] -0.026 | tipifarnib -0.049 | mubritinib -0.021

THADA (UniProt Q6YHU6)
active: gandotinib -0.239
inactive: [1] 0.01 | crizotinib -0.168 | [2] 0.05 | [3] 0.018 | duvelisib 0.046 | tozasertib -0.052 | [4] 0.083 | doramapimod 0.001 | ispinesib -0.133 | bafetinib 0 | [5] 0.027 | nilotinib -0.068 | [6] 0.045 | dasatinib -0.15 | [7] -0.028 | [8] 0.098 | [9] 0.055 | tipifarnib -0.1 | mubritinib 0.123

SRPRB (UniProt Q9Y5M8)
Sequence of UniProt Q9Y5M8 (Q9Y5M8 whole entry, looked up): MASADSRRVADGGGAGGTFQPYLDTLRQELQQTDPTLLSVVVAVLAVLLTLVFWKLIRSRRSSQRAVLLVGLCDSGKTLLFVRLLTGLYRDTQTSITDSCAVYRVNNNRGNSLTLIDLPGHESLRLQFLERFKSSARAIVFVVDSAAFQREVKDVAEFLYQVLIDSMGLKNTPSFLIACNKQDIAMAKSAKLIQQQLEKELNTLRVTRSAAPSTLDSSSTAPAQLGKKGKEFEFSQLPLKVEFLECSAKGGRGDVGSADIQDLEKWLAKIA
inactive: [1] -0.006 | crizotinib 0.01 | [2] 0.059 | [3] -0.042 | duvelisib 0.012 | gandotinib 0.055 | tozasertib -0.017 | [4] 0.083 | doramapimod -0.026 | ispinesib 0.055 | bafetinib 0.107 | [5] 0.14 | nilotinib 0.035 | [6] 0.026 | dasatinib -0.094 | [7] 0.121 | [8] 0.076 | [9] 0.031 | tipifarnib -0.123 | mubritinib 0.134

SNRPD3 (UniProt P62318)
Sequence of UniProt P62318 (P62318 whole entry, looked up): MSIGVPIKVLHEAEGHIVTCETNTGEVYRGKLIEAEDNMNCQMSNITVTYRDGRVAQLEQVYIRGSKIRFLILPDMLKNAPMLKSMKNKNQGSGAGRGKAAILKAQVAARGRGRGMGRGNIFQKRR
inactive: [1] -0.102 | crizotinib 0.011 | [2] 0.036 | [3] 0.041 | duvelisib 0.039 | gandotinib 0.034 | tozasertib -0.035 | [4] -0.04 | doramapimod 0.055 | ispinesib 0.006 | bafetinib 0.013 | [5] -0.077 | nilotinib 0.034 | [6] 0.077 | dasatinib 0.08 | [7] 0.107 | [8] -0.097 | [9] -0.06 | tipifarnib 0.024 | mubritinib 0.011

SPR (UniProt P35270)
Sequence of UniProt P35270 (P35270 whole entry, looked up): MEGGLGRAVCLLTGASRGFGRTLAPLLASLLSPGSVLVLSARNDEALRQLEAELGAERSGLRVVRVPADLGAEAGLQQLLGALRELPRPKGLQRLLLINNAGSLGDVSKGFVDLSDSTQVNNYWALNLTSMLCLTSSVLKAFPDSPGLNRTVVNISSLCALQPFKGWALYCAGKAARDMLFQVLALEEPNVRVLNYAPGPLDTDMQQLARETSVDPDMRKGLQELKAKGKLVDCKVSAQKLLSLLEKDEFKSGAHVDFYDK
active: dasatinib 0.467 | tipifarnib 0.499
inactive: [1] -0.006 | crizotinib 0.125 | [2] 0.058 | [3] -0.059 | duvelisib 0.109 | gandotinib 0.288 | tozasertib 0.154 | [4] -0.025 | doramapimod -0.05 | ispinesib -0.103 | bafetinib -0.062 | [5] -0.102 | nilotinib -0.04 | [6] -0.012 | [7] -0.029 | [8] 0.144 | [9] 0.298 | mubritinib -0.083

STK38 (UniProt Q15208)
Sequence of UniProt Q15208 (Q15208 whole entry, looked up): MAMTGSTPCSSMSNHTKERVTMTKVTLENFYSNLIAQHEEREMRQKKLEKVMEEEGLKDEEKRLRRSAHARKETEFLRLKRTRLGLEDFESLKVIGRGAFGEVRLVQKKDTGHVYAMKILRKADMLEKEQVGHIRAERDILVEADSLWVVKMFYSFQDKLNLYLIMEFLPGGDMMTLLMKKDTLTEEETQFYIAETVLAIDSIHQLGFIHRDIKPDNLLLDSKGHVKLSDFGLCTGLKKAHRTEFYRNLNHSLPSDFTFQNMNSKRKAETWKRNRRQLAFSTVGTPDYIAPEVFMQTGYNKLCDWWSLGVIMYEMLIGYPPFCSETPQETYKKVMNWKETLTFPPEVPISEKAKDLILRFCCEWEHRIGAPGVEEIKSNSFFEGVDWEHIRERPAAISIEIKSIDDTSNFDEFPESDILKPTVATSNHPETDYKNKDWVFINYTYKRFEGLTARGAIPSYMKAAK
inactive: [1] 0.081 | crizotinib -0.087 | [2] 0.089 | [3] -0.031 | duvelisib 0.052 | gandotinib -0.024 | tozasertib 0.065 | [4] 0.072 | doramapimod -0.011 | ispinesib 0.026 | bafetinib 0.054 | [5] 0 | nilotinib -0.105 | dasatinib -0.136 | [7] 0.009 | [8] 0.035 | [9] 0.008 | tipifarnib -0.079 | mubritinib -0.083
active: [6] -0.343

SNRNP27 (UniProt Q8WVK2)
Sequence of UniProt Q8WVK2 (Q8WVK2 whole entry, looked up): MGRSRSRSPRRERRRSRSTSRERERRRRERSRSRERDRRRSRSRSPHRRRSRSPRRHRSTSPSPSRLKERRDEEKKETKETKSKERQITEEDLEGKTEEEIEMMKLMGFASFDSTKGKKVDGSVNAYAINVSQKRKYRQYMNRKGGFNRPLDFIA
active: [6] -0.487
inactive: [1] 0.002 | crizotinib 0.038 | [2] -0.069 | [3] 0.072 | duvelisib 0.041 | gandotinib 0.013 | tozasertib -0.084 | [4] -0.065 | doramapimod -0.056 | ispinesib -0.119 | bafetinib -0.015 | [5] -0.079 | nilotinib 0.087 | dasatinib 0.045 | [7] -0.064 | [8] -0.078 | [9] 0.031 | tipifarnib 0.032 | mubritinib 0.059

SPAST (UniProt Q9UBP0)
Sequence of UniProt Q9UBP0 (Q9UBP0 whole entry, looked up): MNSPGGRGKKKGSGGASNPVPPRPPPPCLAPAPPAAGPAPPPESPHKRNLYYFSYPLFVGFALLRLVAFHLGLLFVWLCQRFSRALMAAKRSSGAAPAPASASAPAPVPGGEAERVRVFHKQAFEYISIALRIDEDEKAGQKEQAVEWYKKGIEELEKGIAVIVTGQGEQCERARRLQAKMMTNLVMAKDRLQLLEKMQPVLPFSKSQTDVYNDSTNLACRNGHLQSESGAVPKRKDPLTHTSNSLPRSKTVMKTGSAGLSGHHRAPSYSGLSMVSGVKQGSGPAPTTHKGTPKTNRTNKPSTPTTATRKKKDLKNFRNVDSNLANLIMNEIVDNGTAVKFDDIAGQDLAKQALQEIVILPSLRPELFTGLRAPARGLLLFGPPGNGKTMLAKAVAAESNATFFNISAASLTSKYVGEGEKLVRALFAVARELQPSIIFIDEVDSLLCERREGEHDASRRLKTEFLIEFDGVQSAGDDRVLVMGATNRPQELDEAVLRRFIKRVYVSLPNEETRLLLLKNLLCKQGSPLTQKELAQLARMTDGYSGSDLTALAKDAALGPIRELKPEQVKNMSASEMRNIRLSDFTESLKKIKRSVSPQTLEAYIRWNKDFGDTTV
inactive: [1] 0.002 | crizotinib -0.074 | [2] 0.043 | [3] 0.001 | duvelisib 0.069 | gandotinib -0.025 | tozasertib -0.01 | [4] 0.15 | doramapimod -0.078 | ispinesib -0.001 | bafetinib -0.015 | [5] -0.057 | nilotinib -0.05 | [6] -0.054 | [7] 0.026 | [8] 0.099 | [9] -0.022 | tipifarnib -0.065 | mubritinib 0.036
active: dasatinib -0.246

SUPT16H (UniProt Q9Y5B9)
Sequence of UniProt Q9Y5B9 (Q9Y5B9 whole entry, looked up): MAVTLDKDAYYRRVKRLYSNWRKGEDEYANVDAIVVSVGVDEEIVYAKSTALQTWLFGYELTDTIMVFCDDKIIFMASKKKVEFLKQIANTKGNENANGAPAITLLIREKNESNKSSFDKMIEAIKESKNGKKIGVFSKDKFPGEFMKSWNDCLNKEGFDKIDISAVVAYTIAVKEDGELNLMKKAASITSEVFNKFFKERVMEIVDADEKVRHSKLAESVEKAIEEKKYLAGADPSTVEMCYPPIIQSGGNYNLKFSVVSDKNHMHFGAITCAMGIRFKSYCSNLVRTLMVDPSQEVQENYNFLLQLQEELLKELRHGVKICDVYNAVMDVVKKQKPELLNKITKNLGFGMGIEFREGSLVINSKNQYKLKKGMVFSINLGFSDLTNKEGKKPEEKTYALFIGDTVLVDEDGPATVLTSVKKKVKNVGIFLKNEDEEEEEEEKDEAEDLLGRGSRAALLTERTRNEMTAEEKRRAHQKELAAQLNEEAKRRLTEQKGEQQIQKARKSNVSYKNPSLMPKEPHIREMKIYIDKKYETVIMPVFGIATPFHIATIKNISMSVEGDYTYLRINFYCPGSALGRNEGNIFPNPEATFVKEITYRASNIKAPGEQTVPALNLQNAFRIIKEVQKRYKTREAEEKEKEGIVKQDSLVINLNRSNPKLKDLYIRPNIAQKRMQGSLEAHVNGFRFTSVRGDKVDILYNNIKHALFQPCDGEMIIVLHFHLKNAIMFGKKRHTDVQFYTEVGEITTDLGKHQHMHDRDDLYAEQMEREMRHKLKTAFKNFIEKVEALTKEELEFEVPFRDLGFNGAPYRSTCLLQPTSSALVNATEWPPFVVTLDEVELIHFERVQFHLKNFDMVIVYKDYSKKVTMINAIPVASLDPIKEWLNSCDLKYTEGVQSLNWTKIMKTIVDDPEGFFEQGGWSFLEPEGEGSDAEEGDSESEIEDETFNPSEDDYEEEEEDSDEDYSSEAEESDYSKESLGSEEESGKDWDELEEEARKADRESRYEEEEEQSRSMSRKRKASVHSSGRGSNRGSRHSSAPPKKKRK
inactive: [1] 0.138 | crizotinib -0.062 | [2] 0.251 | [3] -0.093 | duvelisib 0.084 | gandotinib -0.024 | tozasertib 0.234 | [4] 0.248 | doramapimod -0.047 | ispinesib 0.028 | bafetinib 0.006 | [5] 0.049 | nilotinib 0.011 | [6] -0.088 | dasatinib -0.269 | [7] -0.103 | [8] 0.073 | [9] 0.108 | tipifarnib -0.088 | mubritinib 0.047
